Data on 40 compounds can be found in PubChem BioAssay (NCATS).

Records with an inconclusive call do not appear. Where a call stands in place of a potency, no number is given. Calls of active or inactive are those of the source. Calls follow the shape of the dose curve; as a rule, active = well fitted cell-killing curve with a large enough effect; inconclusive = small, poorly fitted or top-dose-only effect; inactive = no such curve, though single readings can be large or run the other way.
Potency is read from the fitted curve at half-maximal effect.

A short description of this assay: qHTS of pediatric cancer cell lines to identify multiple opportunities for drug repurposing: Primary screen for OHS-50 cells (AID 1347103). Also: nearly all actives have a fitted effect of over 40% in size. The following applies: OHS-50 osteosarcoma viability, CellTiter-Glo luminescence, 48 h; series mostly up to 57.3 µM. From the text:
Drug repurposing or repositioning has been offered as a strategy for drug development in oncology programs. This approach has special potential for childhood cancers and other rare or orphan diseases, where the expected return on new drug development has been a disincentive to pharmaceuticals.
In this project we exploit the poly-pharmacology of drugs to discover new indications via phenotypic screening of a panel of 19 well-characterized cell lines derived from solid tumors seen in children and adolescents. The goal is to identify approved drugs with previously unrecognized anticancer properties that has the potential to reveal new mechanisms and biological processes involved in carcinogenesis or drug resistance. We employed a titration-based paradigm (quantitative high-throughput screening or qHTS), where all compounds were tested at multiple concentrations for their effect on cell viability. Concentration-response curves (CRCs) were derived directly from the primary screen, and both potency and efficacy values were used to identify compounds with robust bioactivity profiles. We screened the NIH Chemical Genomics Center (NCGC) Pharmaceutical Collection (NPC) and Mechanism Interrogation Plate (MIPE) small molecule collections of approved and investigational compounds against these cell lines; and measured metabolically active cells after 48 hours of compound treatment as a proxy for cell viability.
Assay Submitter: Nathalia J. Martinez, National Center for Advancing Translational Sciences, National Institutes of Health, Rockville, MD, USA; email: natalia.martinez@nih.gov
[1] Shen, M et al. Quantitative high-throughput phenotypic screening of pediatric cancer cell lines identifies multiple opportunities for drug repurposing. Oncotarget 2017 Dec 19;9(4):4758-4772. PMID 29435139.
The cells were obtained from University of North Carolina (UNC), Pediatric Preclinical Testing Program (PPT), and Coriell Institute (CI).
qHTS cell viability assay:
Cells were assayed in growth media at a density of 500-1,000 cells/well. Five microliters of cells were dispensed into 1,536-well, white, solid-bottom, TC-treated plates (Greiner Bio One) using a multidrop dispenser and incubated at 37 degrees C, 5% CO2, under a humidified atmosphere for 5 hours. Twenty-three nanoliters of compounds and controls (neutral control DMSO or positive control bortezomib at final concentration of 2.3 µM) were subsequently transferred by Kalypsys pintool. For primary screens, the MIPE collection was tested at 11-point dilutions (final concentrations range from 0.78 nM to 46 µM) and the NPC collection at 8-point dilutions (final concentrations range from 0.59 nM to 46 µM). Compounds tested in follow-up screens were assayed at 11-point dilutions. Cells were incubated for 48 hours, followed by addition of 3 µL of CellTiter-Glo (Promega). After a 15 min incubation at room temperature, samples were analyzed for luminescence intensity using a ViewLux High-throughput CCD imager equipped with clear filters.
For the compound `OCCN1C[C@H](O)[C@@H](O)[C@H](O)[C@@H]1CO`, the Potency result is “inactive”.

In the case of `COC1=C2C[C@@H](C)C[C@H](OC)[C@@H](O)[C@@H](C)C=C(C)[C@H](OC(N)=O)[C@@H](OC)C=CC=C(C)C(=O)NC(=CC1=O)C2=O`, the Potency was 6.85 µM (active).

As to `C[C@H]1[C@@H](OC(=O)CCC(=O)O)O[C@@H]2O[C@@]3(C)CC[C@@H]4[C@H](C)CC[C@@H]1[C@@]24OO3`, the Potency was 1.09 µM (active).

As to `Nc1nc2c(c(=O)[nH]1)N(C=O)[C@H](CNc1ccc(C(=O)N[C@@H](CCC(=O)O)C(=O)O)cc1)CN2`, the Potency is 27.3 µM (active).

For `O=C(Nc1nnc(-c2ccco2)o1)c1cc(-c2ccccc2)nc2ccccc12`, the Potency was 30.6 µM (active).

Regarding `C[C@@]12C[C@@]3(O)O[C@@H](O1)[C@]1(COC(=O)c4ccccc4)[C@@H]3C[C@@]12O[C@@H]1O[C@H](CO)[C@@H](O)[C@H](O)[C@@H]1O`, the Potency result was “inactive”.

For the compound `CCS(=O)(=O)Nc1ccc2[nH]c(O)c(C(=Nc3ccc(CN4CCCCC4)cc3)c3ccccc3)c2c1`, the Potency is 1.53 µM (active).

For the compound `CC(=O)OCC(=O)[C@@]1(O)CC[C@H]2[C@@H]3CCC4=CC(=O)CC[C@]4(C)[C@@H]3C(=O)C[C@@]21C`, the Potency entry was “inactive”.

For `C#C[C@]1(O)CC[C@@H]2[C@@H]3CCc4cc(O)ccc4[C@H]3CC[C@@]21C`, the Potency was 30.6 µM (active).

Take `CN1CCc2c(c3ccccc3n2Cc2ccc(C(=O)NO)cc2)C1`: the Potency was 13.7 µM (active).

On to `C[C@]12CCC(=O)C=C1[C@@H]1CC1[C@H]1[C@H]3[C@@H]4C[C@H]4[C@@]4(CCC(=O)O4)[C@@]3(C)CC[C@H]12` (stereo not given in full), for which the Potency is 19.3 µM (active).

As to `O=C(C=CC#Cc1cccc(NS(=O)(=O)c2ccccc2)c1)NO`, the Potency was 5.44 µM (active).

For `O=C(O)CCCCCC(=O)NN=C1CCCC1`, the Potency result was “inactive”.

For `CC(=O)N1CCN(c2ccc(OCc3nn(C)c(C)c3-c3cccc4c(CCCOc5cccc6ccccc56)c(C(=O)O)n(Cc5cccnc5)c34)cc2)CC1`, the Potency was 0.109 µM (active).

With `C=CC1=C(C(=O)O)N2C(=O)[C@@H](NC(=O)C(=NO)c3csc(N)n3)[C@H]2SC1`, the Potency result was “inactive”.

`CNC(=O)c1cccc(-c2ccc3c(N4CCOC[C@H]4C)nc(N4CCOC[C@H]4C)nc3n2)c1`: the Potency is 0.0685 µM (active).

Take `COc1ccc([C@@H]2CNC(=O)C2)cc1OC1CCCC1`: the Potency result is “inactive”.

With `Nc1nc(=O)n([C@H]2CSC(CO)O2)cc1F` (stereo not given in full), the Potency entry is “inactive”.

In the case of `C=CC(=O)Nc1ccc2ncnc(Nc3ccc(OCc4cccc(F)c4)c(Cl)c3)c2c1`, the Potency is 0.0043 µM (active).

For the compound `O=C(Nc1cc2cc[nH]c2cn1)c1ccccc1`, the Potency is 10.9 µM (active).

`CC(Oc1ccc(O)cc1)(P(=O)(O)O)P(=O)(O)O`: the Potency result was “inactive”.

Take `CCCCOc1ccc(C(=O)Nc2ccc(F)cc2F)cc1`: the Potency result was “inactive”.

On to `Cn1cc(C[C@@H](N)C(=O)O)c2ccccc21`, for which the Potency entry was “inactive”.

For the compound `CCNC(=O)Nc1ccc(-c2nc3c(c(N4CCOC[C@H]4C)n2)CCN(C2COC2)C3)cc1`, the Potency is 0.485 µM (active).

For the compound `CNC(=O)Nc1ccc(-c2nc(N3CC4CCC(C3)O4)c3cnn(C4CCC5(CC4)OCCO5)c3n2)cc1`, the Potency was 0.0217 µM (active).

On to `CCc1ccc(C(=O)Nc2cc(CN3CCN(C)CC3)cc(C(F)(F)F)c2)cc1C#Cc1cnc2ccnn2c1`, for which the Potency was 12.2 µM (active).

As for `Nc1nc(=O)n([C@H]2C[C@H](O)[C@@H](CO)O2)cc1F`, the Potency entry was “inactive”.

`OCC(O)C(O)C(O)CO` (stereo not given): the Potency entry was “inactive”.

Take `CC(=O)C1=C(O)C=C2Oc3c(C(C)=O)c(O)c(C)c(O)c3C2(C)C1=O` (stereo not given): the Potency is 1.72 µM (active).

Take `CC(C)c1cnn2c(NCc3ccccc3)cc(NCCCCCCN)nc12`: the Potency was 21.7 µM (active).

`CCCCC(=O)O[C@]1(C(=O)CO)[C@@H](C)C[C@H]2[C@@H]3CCC4=CC(=O)C=C[C@]4(C)[C@@]3(F)[C@@H](O)C[C@@]21C`: the Potency entry is “inactive”.

In the case of `COC1=C(OC)C(=O)C(CC=C(C)CCC=C(C)CCC=C(C)CCC=C(C)CCC=C(C)CCC=C(C)CCC=C(C)CCC=C(C)CCC=C(C)CCC=C(C)C)=C(C)C1=O`, the Potency result is “inactive”.

On to `CC(=O)O[C@H]1C[C@@H]2CC[C@H]3[C@H]4C[C@H]([N+]5(C)CCCCC5)[C@@H](OC(C)=O)[C@@]4(C)CC[C@@H]3[C@@]2(C)C[C@H]1N1CCCCC1`, for which the Potency entry is “inactive”.

`Oc1cc2c(cc1O)C1c3ccc(O)c(O)c3OCC1(O)C2` (stereo not given): the Potency result is “inactive”.

Take `NC(=O)c1ncn([C@@H]2O[C@H](CO)[C@@H](O)[C@@H]2O)c1O`: the Potency entry is “inactive”.

On to `CC(Cc1ccc(O)c(O)c1)(NN)C(=O)O` (stereo not given), for which the Potency entry was “inactive”.

As for `Cn1cc(CNCC2CCN(c3ncc(C(=O)NO)cn3)CC2)c2ccccc21`, the Potency is 0.0863 µM (active).

Turning to `C[C@H](NC(=O)[C@@H](O)c1cc(F)cc(F)c1)C(=O)N[C@@H]1C(=O)N(C)c2ccccc2-c2ccccc21`, the Potency result was “inactive”.

Consider `OC[C@@H](O)[C@@H](O)[C@H](O)[C@@H](O)CO`, for which the Potency result is “inactive”.

Regarding `C=C1CCC2[C@](C)(CO)C(O)CC[C@]2(C)C1CC=C1C(=O)OCC1O` (stereo not given in full), the Potency result is “inactive”.
